GLP1R inv ag = GLP-1 receptor (human) inverse agonism; P43220; HEK293 GLP-1R CRE-luciferase, luminescence, 24 h; GLP-1R form is constitutively active; Potency, µM (series often up to 38.3 µM), without a hit: at the top dose activity change, negative = inhibition, actives largely listed as inhibitors; 410,000 compounds, 1.6% hits; further: on the % scale 0 is the no-effect control and ±100 the full control effect; nearly all actives have a fitted effect of over 55% in size
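Luminescence readout: a drop in cAMP-driven luciferase signal flags inverse agonism at a constitutively active GLP-1R stably expressed in HEK293. Compound exposure lasted 24 hr at 37 deg C, 5% CO2.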
PTHR1 ag = activates the human parathyroid hormone receptor PTHR1; Q03431; HEK293 GP2 PTHR1 cells, GloSensor cAMP luminescence, 1 h; Potency, µM (titrated, usually from 115 µM), for the others: at the top dose activation, hits mostly activators; 410,000 compounds, 0.075% hits; further: nearly all actives have a fitted effect of over 55% in size
Target sequence (Q03431 whole entry, looked up): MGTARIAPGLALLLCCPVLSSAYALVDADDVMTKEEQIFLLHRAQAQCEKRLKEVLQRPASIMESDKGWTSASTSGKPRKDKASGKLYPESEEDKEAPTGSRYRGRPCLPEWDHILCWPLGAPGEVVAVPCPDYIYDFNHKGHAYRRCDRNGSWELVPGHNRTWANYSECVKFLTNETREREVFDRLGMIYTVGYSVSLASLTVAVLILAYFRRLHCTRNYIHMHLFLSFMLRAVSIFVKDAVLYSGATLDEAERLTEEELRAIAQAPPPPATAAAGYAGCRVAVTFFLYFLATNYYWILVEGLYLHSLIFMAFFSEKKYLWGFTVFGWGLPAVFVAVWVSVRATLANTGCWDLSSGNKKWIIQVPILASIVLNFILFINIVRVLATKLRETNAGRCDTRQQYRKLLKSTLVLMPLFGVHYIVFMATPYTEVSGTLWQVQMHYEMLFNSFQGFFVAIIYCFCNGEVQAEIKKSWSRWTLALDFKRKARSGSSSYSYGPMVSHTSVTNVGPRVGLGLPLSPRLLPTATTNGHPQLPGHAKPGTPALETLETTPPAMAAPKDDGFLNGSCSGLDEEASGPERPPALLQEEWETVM
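HEK-293-derived GP2 cells expressing PTHR1 and a GloSensor cAMP reporter, 3,000/well, plated overnight, given luciferin plus IBMX (each 0.5 mM as added) for 1 h at 37 °C, then compound for 1 h at 37 °C. Luminescence was read after 15 min at room temperature.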
GLP1R cytotox = cytotoxic in the GLP-1 receptor inverse agonist counter-screen; HEK293 cAMP-luciferase reporter cells, luminescence, 24 h; Potency, µM (series often up to 38.3 µM), without a hit: at the top dose activity change, negative = inhibition, actives largely listed as inhibitors; 410,000 compounds, 0.13% hits;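 further: loss of luciferase light is scored as toxicity; on the % scale 0 is the no-effect control and ±100 the full control effect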
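Cells in DMEM/10% Nu serum/1% pen-strep, 1536-well format. Pre-incubated 12 h, dosed with 23 nL compound, incubated a further 24 h. Luciferase detection, 12 min at room temp, luminescence.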
GLP1R ag = GLP-1 receptor (human) agonism; AID 624172; Potency, µM (series often up to 45.6 µM), inactives show top-dose activation, usual class: activators; HEK293 GLP-1R CRE-luciferase, luminescence, 4-6 h; cells express a hypersensitive GLP-1R form; 380,000 compounds, 0.007% hits; further: % of control where 0% means no effect
* = called active by the depositor; i = inactive; ? = inconclusive; · = no result shown; [ ] = another dose, or the depositor's remark. A selection: hits, their analogues and other compounds. The true share with any hit is near 1.7%. The call rests on the fitted dose curve; in most records, active means well fitted curve in the direction sought with a large enough effect; inconclusive means small, poorly fitted or top-dose-only effect, or another doubt; inactive means no such curve, though single readings can be large; an effect the other way counts as inactive or inconclusive. Potency means the concentration at half of the fitted maximal effect.

SMILES	GLP1R inv ag	PTHR1 ag	GLP1R cytotox	GLP1R ag
Cn1cc(CN2CCCC(C(=O)c3cc(F)ccc3F)C2)c2ccccc21 (stereo unspecified)	?	i	-30%	11%
CCOC(=O)c1ccc(Cl)c(NC(=O)c2ccc(-c3ccccc3)cc2)c1	8%	-34%[57.5 µM]	2%	-3%
COc1ccc(CN2C[C@H]3CCCN3c3cc(Br)ccc3S2(=O)=O)cc1	0.89µM*	-17%	-25%	15%
CC1=C(C(=O)OCCOc2ccccc2)C(c2ccc(C)o2)C2=C(CC(C)(C)CC2=O)N1 (stereo unspecified)	7.9µM*	-18%[57.5 µM]	10%	-1%
CC1CCN(c2nc(-c3ccncc3)nc3ccccc23)CC1	6.3µM*	?	9%	3%
CC(NC(=S)NC1CCC(C(C)(C)C)CC1)c1ccccc1 (stereo unspecified)	10µM*	-5%	-11%	4%
Cn1cc(CN2CCCC(C(=O)Nc3ccc(-c4cccc(F)c4)cc3)C2)cn1 (stereo unspecified)	4.5µM*	i	-11%	-2%
COCCNC(=S)N/N=C(\C)c1cc2ccccc2o1	?	-12%	7.9µM*	8%
FC(F)(F)c1cccc(CN2CCC(c3cc(-c4cccs4)n[nH]3)CC2)c1	6.3µM*	-10%	?	14%
O=C1c2cccc(Cl)c2C(=O)c2c1cccc2N1CCCC1	6.3µM*	i	?	10%
CCOC(=O)c1c(-c2ccccc2)oc2ccc(OCc3ccc(C)cc3)cc12	1%	?	15%	·
CCCOc1cccc(C2c3c(oc4ccc(F)cc4c3=O)C(=O)N2Cc2ccc3c(c2)OCO3)c1 (stereo unspecified)	-2%	-9%	-1%	·
COc1cc(-c2nc3ccc(C)cn3c2NCc2ccccc2)ccc1SC1CCCCC1	4µM*	-28%	-15%	0%
COC(=O)C1C(=O)C2=C(CC1C)NC(C)=C(C(=O)OC(C)C)C2c1ccc(C)o1 (stereo unspecified)	-5%	i	2%	-13%
Cc1ccc(C(C)C)c(OCCCCN2CCNCC2)c1	2.2µM*	-4%	-4%	-6%
COc1cc2ccccc2cc1C(=O)Nc1cccc(-c2nc3cc(C)c(C)cc3o2)c1	-8%	-18%	-2%	·
CC1CCCC(C)N1C(=O)CSc1nnnn1-c1cccc2c1CCCC2 (stereo unspecified)	7.9µM*	-1%[57.5 µM]	-6%	-2%
CCCC(CCC)C(=O)Nc1ccc2c(c1)N(C(=O)CN1CCN(C)CC1)c1ccccc1CC2	7.9µM*	i	?	6%
O=C(Nc1ccc(C(F)(F)F)cc1)C1CCCN(S(=O)(=O)c2cccc3cccnc23)C1 (stereo unspecified)	?	-81%	0%	·
CCn1cc(CN2CCN(Cc3ccc(C)o3)C(CCO)C2)c2ccccc21 (stereo unspecified)	?	i	-30%	9%
CCOC(=O)CSC1=C(C#N)C(c2ccc(Cl)cc2)CC(=O)N1 (stereo unspecified)	8%	-76%	-7%	-2%
O=S(=O)(c1cccc(C(F)(F)F)c1)N1CCC(Oc2ccc(-n3cnnn3)cc2)CC1	-7%	-8%	11%	·
Clc1ccc(SCCCCN2CCOCC2)cc1	-27%	22%	15%	2%
CCn1cc(C(=O)N2CCN(c3cccc(Cl)c3)CC2)c(=O)c2cc(S(=O)(=O)N3CCC(C)CC3)ccc21	?	-20%	-7%	-5%
O=C(N/N=C/c1cccc2ccccc12)c1n[nH]c2c1CCCC2	1.1µM*	-6%	-25%	12%
SMILES	GLP1R inv ag	PTHR1 ag	GLP1R cytotox	GLP1R ag
Cc1cccc(NC(=S)NC2CCCCC2)n1	?	-12%	?	12%
Cc1ccc(-c2nn(-c3ccccn3)c(=O)c3ccccc23)cc1	-6%	?	-1%	16%
Nc1nc(Nc2ccccc2)nc(NCc2ccco2)c1[N+](=O)[O-]	?	i	?	18%
C=C(C)CCC1(C)NC(=O)N(c2ccccc2)N1 (stereo unspecified)	10µM*	-13%	?	0%
C=CCN(c1ccccc1)S(=O)(=O)c1cccc(C(=O)NC2CCN(Cc3ccccc3)CC2)c1	13µM*	-80%	?	-1%
CC(C)(C)c1ccc(NC(=O)NC2CCCc3ccccc32)cc1 (stereo unspecified)	3.2µM*	i	-15%	6%
C=C1C(=O)[C@]23C[C@H]1CCC2[C@]1(C)CCC[C@@](C)(C(=O)O)C1C[C@@H]3O (stereo partly specified)	1.8µM*	-44%	?	-12%
Cc1ccc(NC(=S)NC(=O)c2c(-c3ccccc3Cl)noc2C)cc1	-57%	i	12%	-3%
O=C1c2ccsc2SCCN1Cc1cccc(Cl)c1	13µM*	-9%[57.5 µM]	-13%	5%
CCOC(=O)c1c(CN2CCN(C)CC2)n(-c2ccccc2)c2cc(Br)c(O)cc12	?	i	13%	4%
O=C(c1ccc(Br)o1)N(Cc1ccccc1)Cc1ccccc1	10µM*	-43%	-9%	19%
Cc1noc(C)c1COC(=O)CCOc1ccccc1	4%	i	7%	2%
CCOC(=O)CSc1nc2ccc(NC(=O)c3ccc(C)cc3)cc2s1	9%	-10%	-8%	·
C=CC(=O)N1C/C(=C/c2ccc(Cl)cc2)C(=O)/C(=C\c2ccc(Cl)cc2)C1	?	-37%	3.2µM*	-2%
CCC(Oc1ccccc1F)C(=O)N1CCC(c2nc3ccccc3s2)CC1 (stereo unspecified)	?	-29%	1%	·
OC(c1ccc(F)c(F)c1)c1nc(-c2ccccc2)cs1 (stereo unspecified)	-29%	-21%	-10%	-5%
COc1ccc([N+](=O)[O-])cc1NC(=S)NC(NC(=O)C(c1ccccc1)c1ccccc1)C(Cl)(Cl)Cl (stereo unspecified)	2.5µM*	-22%[57.5 µM]	?	-13%
CC1=C(C(=O)OCc2ccccc2)C(c2cccs2)N2C(=O)CCSC2=N1 (stereo unspecified)	11µM*	-74%	-5%	17%
CCc1ccc(NCc2cc3ccc(OC)cc3n(CC(=O)Nc3ccccc3C)c2=O)cc1	13%	i	-1%	3%
Brc1ccc2ncnc(NCc3ccccc3)c2c1	1.4µM*	-9%	-11%	-23%
COc1ccc(-n2c3c(cc(C(=O)NNc4ccccc4)c2=O)C(=O)CC(C)(C)C3)cc1	1µM*	i	-11%	12%
COc1ccc(N2CCN(C(=O)c3ccc(NC(=O)c4nsc5ccccc45)cc3)CC2)cc1	?	-3%	-12%	·
CCN1C(=O)C2(c3ccccc31)c1c(oc3ccccc3c1=O)C(=O)N2CCOC (stereo unspecified)	6%	-6%	0%	·
CCn1c(=O)cc(OCC(=O)Nc2cc(OC)c(OC)c(OC)c2)c2ccccc21	5%	-13%	-5%	12%
Cc1ccc(-n2ncc3c(Nc4ccc(Oc5ccccc5)cc4)ncnc32)c(C)c1	10µM*	-9%	-13%	·
CC1CCCN(CC(O)COCC2COc3ccccc3O2)C1 (stereo unspecified)	-14%	i	-4%	-8%
O=C(CSc1nnc(SCc2cccc3ccccc23)s1)N/N=C/c1c[nH]c2ccccc12	5.6µM*	-24%	-6%	3%
